Assay results reported in the OligoGym collection.

molecular target: LGALS7B; test: pooled miR-30 sensor sort-seq; sequence = guide strand; conditions: shRNA
Note: reference of the scale not given here.

Point of comparison: TTTACATGGAACCTGCTGGCAT, sensor-assay potency score (higher = more potent) -0.552. Against it:
- TTACATGGAACCTGCTGGCATT — lower, -1.13
- TTGGGAGGAACCAAGCCGCGAA — lower, -0.897
- TGCTGTTGAAGACCACCTCCGA — lower, -0.584
- TGAAATGCAGGGCGGCATCGGA — lower, -1.07
- TTGCTGTTGAAGACCACCTCCG — higher, -0.31
- ATTGGGAGGAACCAAGCCGCGA — lower, -1.73

molecular target: LHCGR; test: as above; conditions: shRNA

Point of comparison: TTTGGTGGAAGAAATATCCAAG, sensor-assay potency score (higher = more potent) -0.193. Against it:
- TTGGTAGCCATTAATTCTGGGT — higher, -0.032
- TAACTCAGCACATTTGTAGTGT — higher, 0.247
- TCCATTGTGCATCTTCTCCAGA — lower, -0.921
- TATAGTTTGAGTGTTACAGATT — lower, -0.877
- TAATCGCAGCTTTTGGTCCAGG — lower, -1.08
- TTACTGTGCTTTCACATTGTTT — lower, -1.55
- TAGTCGAGTGAGACCGGCCGTG — lower, -0.508
- TAAGCTGAAAAATCTTTCCTTC — higher, 0.265
- TTGACAAATGTTTCTCTTGATG — lower, -1.44
- TTCACTTTCCTTACTGTGCTTT — higher, 0.168
- TTATTTGATCCAGTGAAGCCAT — lower, -0.633

molecular target: LHFPL3; test: as above; conditions: shRNA

Point of comparison: TAATCCATGATCACATCTCTTT, sensor-assay potency score (higher = more potent) -0.691. Against it:
- TACTTGTCTGTCTTTTCTCCAC — higher, -0.0892
- TTAGCTTGTGTTCATTCTCAGG — lower, -1.28
- TAAAATAGGAATGTGGTCCTAA — higher, 0.497
- TTAGTTGTTAACTACTTCCAGA — lower, -0.755
- TTTTACTTCATCTGAGTCCCAG — higher, 0.0126
- TAGCCTATAATATTACACGTGA — higher, -0.577
- ATATCTTGTACACAGTGGCCGT — lower, -1.29
- TACATGTTAACTCTAGAGCATT — lower, -1.25
- TTTACTTCATCTGAGTCCCAGC — higher, -0.606
- TTAAACAGAACACAGACTTGGT — higher, 0.0174
- TATCTTGTACACAGTGGCCGTG — higher, -0.302

molecular target: LHFPL4; test: as above; conditions: shRNA

Point of comparison: AAGTCGGTGAAGGAGCCCCGGC, sensor-assay potency score (higher = more potent) -1.53. Against it:
- TAGTGCTCGTGGTAGAGCTTGG — higher, -0.315
- TAGACCGTAGCCGTGTTGCAGA — higher, -0.559
- AAGAGCTGCATCCAGGCGCAGA — higher, -1.19
- AAATCTTTGTTCTCCGGCTTGA — higher, -0.165
- AGATCTTGTAGACCGTAGCCGT — lower, -1.61
- AAAATCTTTGTTCTCCGGCTTG — higher, -0.289
- TGGATGAAGACCACCACGTTGA — higher, -0.905
